Holding throughout (experiment): NCI-60 one-dose screen, 48 h (100 = growth as untreated, 0 = no growth, -100 = all killed)
The subject of one experiment is A549/ATCC NSCLC. The following applies: 10 µM unless noted.
The subject of a further experiment is DU-145 prostate. The following applies: 10 µM unless noted.
The subject of a further experiment is K-562 leukemia. The following applies: 10 µM unless noted.
The next experiment relates to RXF 393 renal. The following applies: 10 µM unless noted.
The test system of another experiment is SF-295 CNS. The following applies: 10 µM unless noted.
A further experiment relates to UACC-257 melanoma. The conditions noted are these: 10 µM unless noted.
Another experiment concerns HT29 colon. The conditions noted are these: 10 µM unless noted.
The next experiment concerns SNB-75 CNS. The following applies: 10 µM unless noted.
For a further experiment, the system named is SK-MEL-2 melanoma. The conditions noted are these: 10 µM unless noted.
The next experiment concerns ACHN renal. The following applies: 10 µM unless noted.
The next experiment deals with CAKI-1 renal. The conditions noted are these: 10 µM unless noted.
Another experiment relates to A498 renal. The conditions noted are these: 10 µM unless noted.
A further experiment relates to HL-60(TB) leukemia. The conditions noted are these: 10 µM unless noted.
The next experiment has as its system OVCAR-5 ovarian. The following applies: 10 µM unless noted.
A further experiment concerns OVCAR-4 ovarian. The conditions noted are these: 10 µM unless noted.
A further experiment concerns SK-OV-3 ovarian. The following applies: 10 µM unless noted.
A further experiment has as its system HS 578T breast. The conditions noted are these: 10 µM unless noted.
Another experiment relates to NCI/ADR-RES ovarian. The conditions noted are these: 10 µM unless noted.
The next experiment deals with T-47D breast. The conditions noted are these: 10 µM unless noted.
Another experiment concerns BT-549 breast. The conditions noted are these: 10 µM.

The panel holds about 83,000 compounds, 20% with a hit somewhere; the sample as a whole holds those more often.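 Each cell line was grown in a 96-well plate and treated with one concentration of compound for 48 hours. Values below 10 were considered active.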 Values without a mark were called inactive. The source made the active and inactive calls.

The values below come from PubChem BioAssay (NCI).

For `CN(C)P1(N(C)C)=NP(N(C)C)(N(C)C)=NP(N(C)C)(N(C)C)=N1`, the growth was 99.3% in the experiment with A549/ATCC NSCLC; 110% with DU-145 prostate; 102% with K-562 leukemia; 109% in the experiment on RXF 393 renal; 101% with SF-295 CNS; 93.6% with UACC-257 melanoma. In addition, the growth in the experiment with HT29 colon was 104%; in the experiment on SNB-75 CNS, 90.3%; with SK-MEL-2 melanoma it was 98.2%; with ACHN renal, 97.2%; in the experiment on CAKI-1 renal, 79%; in the experiment on A498 renal, 108%. The growth was 100% in the experiment with HL-60(TB) leukemia; 104% in the experiment with OVCAR-5 ovarian; 95% with OVCAR-4 ovarian; 106% with SK-OV-3 ovarian; 114% with HS 578T breast; 107% in the experiment on NCI/ADR-RES ovarian. Further, the growth is 103% in the experiment on T-47D breast and 105% in the experiment with BT-549 breast.
In the case of `O=[As]c1ccc(C(=O)c2ccc(Oc3ccccc3)cc2)cc1` (configuration not stated), the growth with A549/ATCC NSCLC was -94.8% (active); with DU-145 prostate it was -94% (active); in the experiment on K-562 leukemia, -17.8% (active); in the experiment on RXF 393 renal, -100% (active); with SF-295 CNS, -65.1% (active); in the experiment with UACC-257 melanoma it was -99.4% (active). Further, the growth is -77.6% (active) with HT29 colon; -92% (active) in the experiment on SNB-75 CNS; -95.2% (active) in the experiment on SK-MEL-2 melanoma; -100% (active) in the experiment on ACHN renal; -53.7% (active) with CAKI-1 renal; -97.7% (active) in the experiment on A498 renal. For the same compound, the growth with HL-60(TB) leukemia is -23.4% (active); in the experiment with OVCAR-5 ovarian it was -95.4% (active); in the experiment with OVCAR-4 ovarian it was -91.2% (active); with SK-OV-3 ovarian it was -100% (active); in the experiment with HS 578T breast, 59.7%; with NCI/ADR-RES ovarian, -52.4% (active). Further, the growth with T-47D breast is -47.2% (active); with BT-549 breast, -98.8% (active).
Consider `C/C(=C\c1cc(C(F)(F)F)n(-c2ccc(N)cc2)n1)[C@@H]1C[C@@H]2O[C@]2(C)CCC[C@H](C)[C@H](O)[C@@H](C)C(=O)C(C)(C)[C@@H](O)CC(=O)O1`, for which the growth in the experiment with A549/ATCC NSCLC is 1.71% (active); with DU-145 prostate it was -23.9% (active); with K-562 leukemia, 6.37% (active); in the experiment with RXF 393 renal it was -8.53% (active); with SF-295 CNS it was 2.01% (active); in the experiment on UACC-257 melanoma, 26.6%. For the same compound, the growth in the experiment on SNB-75 CNS was -16.2% (active); with ACHN renal it was 31.9%; in the experiment with CAKI-1 renal, 25.3%; with A498 renal, -0.114% (active); with HL-60(TB) leukemia, 0.265% (active); with OVCAR-5 ovarian, 14.7%. In addition, the growth was 44.7% with OVCAR-4 ovarian; 2.26% (active) in the experiment on SK-OV-3 ovarian; -11.5% (active) in the experiment on HS 578T breast; 7.67% (active) with NCI/ADR-RES ovarian; 12.8% in the experiment with T-47D breast; -2.85% (active) with BT-549 breast.
As to `CCC(CO)NC1CCCCC1` (configuration not stated), the growth with A549/ATCC NSCLC is 93.8%; in the experiment with DU-145 prostate it was 91.1%; with K-562 leukemia it was 16.6%; in the experiment on RXF 393 renal it was 45%; in the experiment on SF-295 CNS, 113%; in the experiment on UACC-257 melanoma, 89.9%. Moreover, the growth is 5.74% (active) in the experiment on HT29 colon; 81.6% in the experiment on SNB-75 CNS; 81.2% in the experiment with SK-MEL-2 melanoma; 84.7% in the experiment with ACHN renal; 61.5% in the experiment on CAKI-1 renal; 71.6% in the experiment on A498 renal. In addition, the growth was 60.9% in the experiment on HL-60(TB) leukemia; 92.4% in the experiment on OVCAR-5 ovarian; 89% in the experiment on OVCAR-4 ovarian; 102% in the experiment with SK-OV-3 ovarian; 91.2% in the experiment with HS 578T breast; 80.9% with NCI/ADR-RES ovarian. For the same compound, the growth with BT-549 breast is 108%.
`C[C@]12CCc3sc(-c4ccc(Cl)cc4)nc3C1=CC[C@@H]1[C@@H]2CC[C@]2(C)C(=O)CC[C@@H]12`: the growth in the experiment with A549/ATCC NSCLC is 80.2%; in the experiment with DU-145 prostate it was 43.6%; with K-562 leukemia it was 7.44% (active); in the experiment on RXF 393 renal it was -36.9% (active); in the experiment with SF-295 CNS it was 5.96% (active); with UACC-257 melanoma, 99%. Besides, the growth in the experiment on SNB-75 CNS was 58.3%; with ACHN renal it was 70.6%; with CAKI-1 renal it was 67.7%; in the experiment on A498 renal, 73.3%; in the experiment with HL-60(TB) leukemia, 39%; in the experiment on OVCAR-5 ovarian, 98.2%. For the same compound, the growth with OVCAR-4 ovarian was 74%; with SK-OV-3 ovarian, 79.2%; in the experiment with HS 578T breast, 44.6%; in the experiment with NCI/ADR-RES ovarian, 81.6%; with T-47D breast it was 66.2%; with BT-549 breast, 60.6%.
Take `COc1cc(C2=NN(c3ccccc3)C(c3sc(N(CCCl)CCCl)nc3Cl)C2)cc(OC)c1OC` (configuration not stated): the growth with A549/ATCC NSCLC was 83%; in the experiment on DU-145 prostate, 102%; in the experiment with K-562 leukemia, 74.3%; in the experiment with RXF 393 renal, 106%; with SF-295 CNS it was 89.4%; in the experiment with UACC-257 melanoma, 87.4%. For the same compound, the growth in the experiment on HT29 colon is 84.5%; in the experiment on SNB-75 CNS it was 69.2%; with SK-MEL-2 melanoma, 85.2%; in the experiment on ACHN renal, 88.8%; in the experiment on CAKI-1 renal it was 64%; in the experiment with A498 renal, 93.2%. For the same compound, the growth with HL-60(TB) leukemia was 96.2%; with OVCAR-5 ovarian, 99.5%; in the experiment with OVCAR-4 ovarian it was 87.5%; with SK-OV-3 ovarian, 77.7%; with HS 578T breast, 85.8%; with NCI/ADR-RES ovarian, 93.8%. For the same compound, the growth was 68.7% in the experiment on T-47D breast and 95.4% with BT-549 breast.
For `S=P(Nc1ccccc1)(Nc1ccccc1)c1ccccc1`, the growth in the experiment with A549/ATCC NSCLC was 91.8%; in the experiment with DU-145 prostate, 122%; in the experiment on RXF 393 renal, 98.5%; in the experiment with SF-295 CNS, 102%; in the experiment with UACC-257 melanoma, 102%; with HT29 colon it was 104%. Also, the growth in the experiment on SNB-75 CNS was 96.7%; in the experiment on SK-MEL-2 melanoma, 105%; in the experiment on ACHN renal, 102%; with CAKI-1 renal, 71.4%; in the experiment with A498 renal, 70.6%; with OVCAR-5 ovarian it was 99.6%. In addition, the growth was 104% with OVCAR-4 ovarian; 108% with SK-OV-3 ovarian; 107% in the experiment with HS 578T breast; 88.3% in the experiment with NCI/ADR-RES ovarian; 87.5% in the experiment on T-47D breast; 101% in the experiment with BT-549 breast.
On to `Oc1ccc2c3c1O[C@H]1c4[nH]c5ccccc5c4C[C@@]4(O)C(C2)N(CC2CC2)CC[C@]314`, for which the growth was 90% with A549/ATCC NSCLC; 96.6% in the experiment on DU-145 prostate; 77.7% with K-562 leukemia; 98.3% in the experiment with SF-295 CNS; 97.4% with UACC-257 melanoma; 83.9% in the experiment on HT29 colon. The growth was 76.8% in the experiment on SNB-75 CNS; 90.1% in the experiment on SK-MEL-2 melanoma; 89.7% with ACHN renal; 92.3% with CAKI-1 renal; 100% with A498 renal; 98.6% with HL-60(TB) leukemia. Also, the growth was 106% in the experiment on OVCAR-5 ovarian; 96.5% in the experiment with OVCAR-4 ovarian; 103% in the experiment with SK-OV-3 ovarian; 92.1% in the experiment on HS 578T breast; 92.1% in the experiment with NCI/ADR-RES ovarian; 84.8% with T-47D breast. For the same compound, the growth in the experiment with BT-549 breast is 97.4%.
